Compound activity (PubChem)
Rows were chosen to be rich in hits. Some 1.1% of all compounds tested hit in one or more screens of this group.
SRC3 inh: inhibits human SRC3 coactivator | Q9Y6Q9 | HEK293 GAL4-SRC3 luciferase reporter, luminescence | inhibition, % at 3.6 µM | 0.17% of 360,000 active | AID 588352;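 active = inhibition above a per-campaign cutoff, the mean of all compounds plus 3 SD, cut at about 60% in these data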;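 note: 0% = DMSO-treated cells and 100% = gossypol-treated cells at 36 µM; higher means less SRC3-driven luciferase light from the GAL4 reporter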
LRH-1 inv ag: inverse agonists of human LRH-1 (NR5A2). O00482. HEK293T StAR-luciferase reporter, LRH-1 transfected, 24 h. inhibition, % at 3.6 µM. 0.13% of 360,000 active;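 active = inhibition above the mean inhibition of all tested compounds plus 3 SD, cut at about 73% in these data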;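 note: 0% = DMSO wells and 100% = reporter-only cells lacking LRH-1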
COUP-TFII inh: inhibitors of human COUP-TFII (NR2F2); HEK293T NGFI-A luciferase reporter, luminescence; 0.7% of 370,000 active; inhibition, % at 8.6 µM; P24468;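 active = inhibition above a per-plate cutoff, mean inhibition of test wells between control levels plus 3 SD, cut at about 38% in these data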;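 note: cells cotransfected with COUP-TFII expression vector driving the NGFI-A reporter; 0% = median of COUP-TF2 test wells and 100% = reporter-only cells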
GalR3 antag: human GalR3 antagonism | O60755 | HEK293 GalR3-CNG cAMP membrane potential fluorescence; galR3 body fused to GalR1 C-terminus | inhibition, % at 3 µM | 0.44% of 360,000 active | AID 651719;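 active = inhibition above the screen-wide average plus 3 SD, cut at about 13% in these data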;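 note: forskolin and galanin both at EC90 stimulate the cells; cAMP rise reported by CNG channel membrane potential dye signal; 0% = forskolin plus galanin with DMSO and 100% = forskolin alone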
SRC1 inh: inhibits human SRC1 coactivator; HEK293 GAL4-SRC1 luciferase reporter, luminescence; inhibition, % at 3.6 µM; 0.12% of 360,000 active;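 active = inhibition above the campaign mean plus 3 SD, with each screening campaign given its own cutoff, cut at about 60% in these data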;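 note: 0% = DMSO treated cells and 100% = gossypol at 36 µM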
SRC2 inh: human SRC2 (NCOA2) inhibition | Q15596 | HEK293 GAL4-SRC2 luciferase reporter, luminescence | 0.17% of 370,000 active | inhibition, % at 9 µM;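 active = inhibition above the mean inhibition of all tested compounds plus 3 SD, set per campaign, cut at about 52% in these data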;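 note: 0% = DMSO treated cells and 100% = cells given Gossypol at 36 µM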
GalR3 antag conf: confirmation of human galanin receptor 3 antagonists; shares compounds with GalR3 antag; HEK293 GalR3 CNG cAMP biosensor, membrane potential fluorescence; galR3 fused to GalR1 carboxy tail; challenged with forskolin and galanin at EC90; inhibition, % at 3 µM; 59% of 1,600 active;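 active = inhibition above the primary screen's cutoff, the mean inhibition of all screened compounds plus 3 SD, cut at about 13% in these data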;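 note: 0% = forskolin plus galanin and 100% = forskolin alone with DMSO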
CNG parental: acts as nonspecific agonist in parental HEK-CNG cells | AID 652268 | HEK293-CNG parental cells, cAMP membrane potential fluorescence; normalised: DMSO wells 0%, forskolin wells 100% | 10% of 1,600 active | shares compounds with GalR3 antag | activation, % at 3 µM; in the data active = activation above about 1.3%
The depositor's hits bear a star; x = no result shown.

SMILES	SRC3 inh	LRH-1 inv ag	COUP-TFII inh	GalR3 antag	SRC1 inh	SRC2 inh	GalR3 antag conf	CNG parental
Cc1[nH]nc(NCCO)c1[N+](=O)[O-]	2.0	11.7	11.9	x	-24.4	-14.1	69.2*	-0.6
COC(=O)c1ccc(N2CCN(CC(=O)c3ccc(-c4ccccc4)cc3)CC2)c([N+](=O)[O-])c1	-19.7	7.0	-5.5	x	-35.1	-9.5	7.4	0.4
O=C(COn1nnc2ccc(C(F)(F)F)cc21)Nc1c(Cl)cccc1Cl	20.5	-7.3	20.5	14.8*	4.6	13.8	5.7	-0.2
Cn1c(C(=O)NN)cc2cc(Oc3ccccc3)ccc21	-7.7	-11.6	4.0	60.0*	2.6	-37.5	43.8*	-0.4
COCC(C)n1c(C)cc(C(=O)COC(=O)c2cnc(Cl)c(Cl)c2)c1C (stereo not drawn)	11.5	8.3	-31.2	-5.4	-7.3	28.2	x	x
O=C(O)C12CC3CC(C1)CC(n1ncc(NCc4ccco4)c(Cl)c1=O)(C3)C2	11.5	3.4	1.4	3.0	-2.0	10.3	x	x
COc1cccc2[nH]c3c(N4CCC5(CC4)OCCO5)ncnc3c12	2.7	-0.2	-10.7	-2.8	-14.8	-23.9	x	x
CC1=CC(=C2C(=O)c3ccccc3C2=O)C=C(C)N1C	-33.6	-46.9	-21.7	-7.8	-35.5	-42.1	x	x
Cc1[nH]c2ccc(C(=O)NCCCN3CCN(C)CC3)cc2c1C	-3.0	23.4	13.2	14.5*	3.6	-2.1	-3.8	0.4
Cc1ccc2ccccc2c1NC(=O)CNCc1ccccc1	-0.2	16.5	20.4	-3.7	2.8	-0.6	x	x
O=C(Nc1ccc(F)cc1)OCc1cn(Cc2cc(F)ccc2F)nn1	x	x	-2.5	x	x	-16.7	x	x
CC(=O)OC[C@]1(OC(C)=O)C[C@@]23CC[C@H]4[C@@](C)(CCC[C@@]4(C)C(=O)O)[C@@H]2CC[C@@H]1C3	3.5	-5.8	11.3	-0.9	-5.3	2.0	x	x
COC(=O)c1ccc(COc2ccccc2/C=N/NC(=O)c2cccnc2)cc1	-5.5	-28.0	-18.2	13.2*	-0.8	-52.5	5.2	1.2
O=C(c1cccs1)N1CCOCC1	4.3	2.2	1.9	12.9*	4.7	6.5	7.2	0.2
COc1ccc(-c2noc(CCC(=O)NCCCN3CCC(Cc4ccccc4)CC3)n2)cc1	36.5	24.8	34.2	76.3*	11.6	39.3	-2.8	6.1*
CC(C)(C)N1C(=O)[C@H]2[C@@H](c3ccc(Br)cc3)N3C(=O)N(c4ccccc4)C(=O)[C@@]3(Cc3ccccc3)[C@H]2C1=O	-14.0	-0.6	14.1	x	-5.2	-3.0	1.9	-0.5
N#Cc1c(N)nc2c3c(sc(=N)c2c1N)NC(=O)CC3c1ccccc1 (stereo not drawn)	-38.7	19.2	-18.3	21.9*	-37.5	-51.3	24.7*	0.3
Cc1oc(-c2ccccc2)cc1C(=O)Nc1cccc(/C=C\C(=O)O)c1	-2.0	19.6	-1.7	70.9*	5.5	-11.2	91.4*	0.2
O=C(CN(Cc1cccs1)C(=O)CSc1nnc(COc2ccccc2)o1)NC1CCCCC1	6.3	-7.0	4.9	12.6*	-5.9	6.3	1.5	0.9
COC(=O)COc1ccc(S(=O)(=O)NCc2ccncc2)cc1	26.9	12.5	22.7	96.0*	-19.4	26.1	113.1*	-0.6
O=C(CN1C(=O)c2ccccc2S1(=O)=O)c1ccccc1	11.8	-28.1	20.9	-3.6	-23.5	9.2	x	x
N#Cc1ccccc1S(=O)(=O)NC(=O)[C@H]1O[C@@H](n2cnc3c(N)ncnc32)[C@H](O)[C@@H]1O	0.2	-9.6	5.7	20.9*	-2.8	-25.1	45.0*	1.4*
CCc1cc(-c2cnnn2Cc2ccc3ccccc3c2)ccc1-c1cn(CC(C)C)nn1	-32.0	-6.0	-18.3	-6.3	-6.7	19.7	x	x
CC(=O)c1cccc(NC(=O)c2ccc(CN3CCc4ccccc4C3)cc2)c1	-0.4	8.6	18.6	-11.7	27.3	-13.3	x	x
Cn1nc(CC(=O)NCc2ccc(C(F)(F)F)cc2)c2ccccc2c1=O	20.7	11.2	23.4	-2.8	-7.8	-3.6	x	x
SMILES	SRC3 inh	LRH-1 inv ag	COUP-TFII inh	GalR3 antag	SRC1 inh	SRC2 inh	GalR3 antag conf	CNG parental
COc1ccc(S(=O)(=O)N(C)C[C@@H]2Oc3c(NC(=O)Nc4cccc5ccccc45)cccc3C(=O)N([C@@H](C)CO)C[C@H]2C)cc1	x	x	10.0	x	x	x	x	x
O=C(NC(Cc1ccccc1)C(=O)O)/C(=C/c1ccccc1)NC(=O)c1ccco1 (stereo not drawn)	-8.0	2.0	-13.4	16.1*	-6.8	6.8	7.7	0.1
Cc1ccc(-n2c(SCc3ccc(C#N)cc3)nnc2-c2ccccn2)cc1	10.8	8.0	10.3	13.3*	-9.4	5.5	11.7	0.2
O=C1CCCC/C1=C/Nc1cccc(C(F)(F)F)c1	0.2	-23.1	-14.2	-0.8	-15.6	-6.9	x	x
CCOC(=O)C1CCCN(C(=O)c2ccccc2[N+](=O)[O-])C1 (stereo not drawn)	-0.7	1.9	10.4	54.7*	-4.2	12.3	2.5	-0.2
CCOC(=O)CCN(c1ccccc1)S(=O)(=O)c1ccc(-c2ccc(=O)[nH]n2)s1	-0.4	-2.5	-4.2	32.5*	-13.8	-9.9	57.4*	-0.5
NC(=O)c1ccsc1NC(=O)COC(=O)Cc1c[nH]c2ccccc12	1.9	8.9	24.7	-6.7	-3.7	-17.2	x	x
Cc1ccc(S(=O)(=O)CC2CSc3nc(N)cc(=O)n32)cc1 (stereo not drawn)	-5.4	-1.8	-8.0	5.8	-12.7	2.7	x	x
CCOc1ccc2[nH]c(=O)c(CN(Cc3ccco3)C(CC)c3nnnn3Cc3ccccc3)cc2c1 (stereo not drawn)	-5.0	-7.8	-8.2	23.9*	2.8	-24.3	12.3	0.2
COc1cc(C=Nn2c(-c3cc(-c4ccccc4)n[nH]3)n[nH]c2=S)ccc1OC(C)=O	x	x	-34.6	x	x	-29.0	x	x
O=C(COC(=O)c1n[nH]c2ccccc12)NCCc1ccc(Cl)cc1	13.1	-20.1	-36.1	35.9*	-9.0	6.0	56.3*	0.5
Cc1ccc2nc(NCC(=O)O)nc(-c3ccccc3)c2c1	-2.9	10.2	4.1	-4.4	12.0	4.6	x	x
Cc1ccc(C(=O)NCCCn2ccnc2)cn1	7.5	-13.2	-29.3	x	0.1	6.6	5.7	-0.2
Cc1sc2ncnc(NCc3cccs3)c2c1C	-42.6	30.2	34.5	54.7*	-10.6	-30.0	58.0*	0.0
